Common to all, as to details: concentration: 10 µM; 24 h
Experiment [1] relates to HCC1569. Put plainly: cell number relative to DMSO (% of DMSO); higher = more cells (less growth inhibition / toxicity). In short, it runs like this:
(§1)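 HCC1569 and TDF cells were seeded at 800 per well in 384-well plates in RPMI with 10% FBS and treated with compounds at 10 µM for 24 h at 37 °C, in triplicate. After fixation in 3.7% formaldehyde, cells were stained with a rabbit anti-H1.0 antibody, an AlexaFluor 647 secondary and DAPI, and six fields per well were imaged at ×10. H1.0 nuclear intensity or cell number is given as percent of the plate control, using the median of replicates, with HCC1569 values smoothed for positional effects.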

The subject of experiment [2] is TDF. Described as above. The method, boiled down:
as §1

Experiment [3] concerns TDF. Put plainly: H1.0 immunofluorescence intensity relative to DMSO (% of DMSO); higher = stronger H1.0 induction, active = 120 or more. The method, boiled down:
as §1

In experiment [4] the test system is HCC1569. Description: H1.0 immunofluorescence intensity relative to DMSO (% of DMSO); higher = stronger H1.0 induction, active = 140 or more. In short, it runs like this: as §1

For 26 compounds, cell number and H1.0 immunofluorescence intensity results are on record in the supplement of paper PMC7156485.

Structures are written as SMILES. Several values for one entry are separate records, joined by “and”; a condition that tells them apart may be missing. Equal entries are not always repeated.
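Wherever H1.0 immunofluorescence intensity relative to DMSO is given: TDF is a line of transformed human dermal fibroblasts of mesenchymal origin.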
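Wherever cell number relative to DMSO is given: TDF denotes transformed human dermal fibroblasts of mesenchymal origin.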

For the compound `CCCc1nn(C)c2c(=O)nc(-c3cc(S(=O)(=O)N4CCN(C)CC4)ccc3OCC)[nH]c12` [Sildenafil], the results for the cell number with HCC1569 [1] and in the experiment on TDF [2] were 101 and 94, respectively. Also, the H1.0 immunofluorescence intensity with TDF [3] is 95.1 (inactive); in the experiment with HCC1569 [4], 103 (inactive).
On to `COc1ccc(S(=O)(=O)N2CCC[C@H]2C(=O)Nc2cc(C)cc(C)c2)cc1`, for which the cell number in the experiment on HCC1569 [1] amounted to 101; in the experiment with TDF [2] it was 113. Further, the H1.0 immunofluorescence intensity with TDF [3] was 95.5 (inactive); with HCC1569 [4] it was 102 (inactive).
For `C[C@@H](Nc1ncnc2[nH]c(-c3ccc(O)cc3)cc12)c1ccccc1`, in that order: 66, 64.8, 108 (inactive) and 139 (inactive).
Consider `CC(C)NCC(O)c1ccc(O)c(O)c1.O=C(O)C(O)C(O)C(=O)O` (stereo not drawn) [S(+)-Isoproterenol (+)-bitartrate], for which the values for the cell number in the experiment with HCC1569 [1] and in the experiment with TDF [2] were 105 and 97.6, respectively. For the same compound, the H1.0 immunofluorescence intensity in the experiment on TDF [3] was 91.8 (inactive); with HCC1569 [4], 93.4 (inactive).
Consider `CC12CCC3c4ccc(O)cc4CCC3C1CCC2O` (centres undefined) [Estradiol], for which the cell number in the experiment with HCC1569 [1] is 94.6; in the experiment on TDF [2], 93.8. For the same compound, the H1.0 immunofluorescence intensity in the experiment on TDF [3] was 97.6 (inactive); in the experiment with HCC1569 [4], 121 (inactive).
For `O=C(O)CCCC=CCC1C(O)CC(O)C1C=CC(O)COc1cccc(Cl)c1.[Na]` (centres undefined), in that order: 99.8, 98.7, 96.8 (inactive) and 92.6 (inactive).
Take `CN1CCN(CC(=O)N2c3ccccc3C(=O)Nc3cccnc32)CC1.Cl.Cl` [Pirenzepine dihydrochloride]: the cell number in the experiment with HCC1569 [1] is 107; in the experiment with TDF [2] it was 121. Besides, the H1.0 immunofluorescence intensity with TDF [3] is 97.4 (inactive); with HCC1569 [4], 95.9 (inactive).
For `CCCCCCCCCCCC=CCCCCCCC(=O)O` [8(Z)-Eicosenoic acid], in that order: 103, 105, 100 (inactive) and 103 (inactive).
The corresponding values for `Cl.NCCCCC(=O)O` [5-Aminovaleric acid hydrochloride] are 102, 107, 96.1 (inactive) and 91.6 (inactive).
Consider `O=C(NCCO)c1cc(C(=O)NCCO)cc(C(=O)NCCO)c1`, for which the cell number in the experiment with HCC1569 [1] worked out at 102; with TDF [2], 104. Further, the H1.0 immunofluorescence intensity in the experiment with TDF [3] is 95.2 (inactive); in the experiment with HCC1569 [4], 96.8 (inactive).
With `Cn1cc(C2=C(c3ccc(Cl)cc3Cl)C(=O)NC2=O)c2ccccc21`, the cell number in the experiment on HCC1569 [1] is 86.2 and 92.3; in the experiment with TDF [2] it was 100 and 111. Moreover, the H1.0 immunofluorescence intensity in the experiment with TDF [3] was 104 (inactive) and 105 (inactive); in the experiment with HCC1569 [4], 158 (active) and 136 (inactive).
Consider `CS(=O)(=O)CCNCc1ccc(-c2ccc3ncnc(Nc4ccc(OCc5cccc(F)c5)c(Cl)c4)c3c2)o1` [Lapatinib], for which the values for the cell number with HCC1569 [1] and in the experiment with TDF [2] were 59.8 and 57.6, respectively. Moreover, the H1.0 immunofluorescence intensity with TDF [3] is 124 (active); in the experiment with HCC1569 [4] it was 151 (active).
For `O=c1[nH]c(=O)n(C2CC(O)C(CO)O2)cc1Br` (centres undefined) [5-Bromo-2'-deoxyuridine], in that order: 99, 106, 95.7 (inactive) and 105 (inactive).
For `COC1C=COC2(C)Oc3c(C)c(O)c4c(O)c(cc([O-])c4c3C2=O)NC(=O)C(C)=CC=CC(C)C(O)C(C)C(O)C(C)C(OC(C)=O)C1C.[Na+]` (centres undefined), in that order: 103, 101, 102 (inactive) and 97.5 (inactive).
The corresponding values for `COc1cccc2c1C1CN(CCCCn3c(=O)[nH]c4c(sc5ncc(-c6ccccc6)nc54)c3=O)CC1CO2.Cl` (centres undefined) [Fiduxosin hydrochloride] are 88.8, 103, 102 (inactive) and 116 (inactive).
In the case of `Cc1nccn1CC1CCc2c(c3ccccc3n2C)C1=O` (centres undefined) [Ondansetron], the cell number in the experiment with HCC1569 [1] was determined as 103; in the experiment with TDF [2] it was 104. Moreover, the H1.0 immunofluorescence intensity in the experiment on TDF [3] is 95.4 (inactive); with HCC1569 [4], 118 (inactive).
For `CCCCCC(O)C=CC1C2CC(CO2)C1CC=CCCCC(=O)O` (centres undefined), in that order: 102, 107, 93.7 (inactive) and 99.9 (inactive).
The corresponding values for `CN(C)CCN(Cc1cccs1)c1ccccn1.Cl` [Methapyrilene hydrochloride] are 112, 95.7, 93 (inactive) and 92.7 (inactive).
The corresponding values for `O=C1N(c2ccccc2)c2ccccc2C1(Cc1ccncc1)Cc1ccncc1` [Linopirdine] are 108, 112, 93.9 (inactive) and 94.7 (inactive).
In the case of `COc1nccc(-c2c(-c3ccc(F)cc3)ncn2C2CCC(O)CC2)n1` (centres undefined), the values for the cell number in the experiment on HCC1569 [1] and in the experiment on TDF [2] were 100 and 112, respectively. The H1.0 immunofluorescence intensity is 85.5 (inactive) in the experiment on TDF [3] and 117 (inactive) in the experiment with HCC1569 [4].
For `CCCCCCCCC(O)C=CC=CC=CC(O)CCCC(=O)O` (centres undefined) [Leukotriene B3], in that order: 101, 93.8, 98.7 (inactive) and 104 (inactive).
The corresponding values for `CC(O)CCCC(O)C=CC1C(O)CC(=O)C1CC=CCCCC(=O)O` [19(R)-Hydroxy-prostaglandin E2] are 98.1, 92.7, 95.7 (inactive) and 92.1 (inactive).
The corresponding values for `CC[N+](CC)(CC)CCOc1cccc(OCC[N+](CC)(CC)CC)c1OCC[N+](CC)(CC)CC.[I-].[I-].[I-]` [Gallamine triethiodide] are 101, 99, 98.8 (inactive) and 123 (inactive).
For the compound `CN=C(NC#N)NCCSCc1csc(N=C(N)N)n1` [Tiotidine], the cell number was 102 with HCC1569 [1] and 88.1 in the experiment on TDF [2]. Also, the H1.0 immunofluorescence intensity in the experiment with TDF [3] is 105 (inactive); in the experiment on HCC1569 [4], 99.1 (inactive).
Consider `Fc1ccc(-c2nc3n(c2-c2ccncc2)CCS3)cc1`, for which the figures for the cell number in the experiment with HCC1569 [1] and in the experiment on TDF [2] were 95.4 and 108, respectively. For the same compound, the H1.0 immunofluorescence intensity in the experiment on TDF [3] was 92.3 (inactive); with HCC1569 [4], 107 (inactive).
For `COc1c(OCCCCN2CCN(C)CC2)cc(O)c2c(=O)cc(-c3ccccc3)oc12`, in that order: 25.3, 34.9, 133 (active) and 119 (inactive).
